Bioassay records deposited in PubChem by National Center for Advancing Translational Sciences (NCATS).
Tau FP inhib: inhibitors of human tau fibril formation; Potency, µM (top dose mostly 57.7 µM), most hits filed as inhibitors; AID 1468; 0.39% of 280,000 active; K18 P301L tau heparin fibrillization, Alexa594 FP, 6 h; also: nearly all actives have a fitted effect of over 55% in size
Target sequence (P10636 561-689 P618L limits assumed): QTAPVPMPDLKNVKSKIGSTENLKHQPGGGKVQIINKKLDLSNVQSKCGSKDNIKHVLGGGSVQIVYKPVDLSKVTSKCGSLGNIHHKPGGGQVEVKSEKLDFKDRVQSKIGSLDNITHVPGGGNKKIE
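K18 P301L tau (15 uM unlabeled/0.24 uM Alexa 594-labeled, final) + compound + heparin 20 uM final; 100 mM NaOAc pH 7; 6 hr 37 C; ThT 30 uM final added, 1 hr RT; FP ex 555/em 632 nm.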
Tau fluor counter: counter-screen for tau fibril formation inhibitors; tau K18 P301L Alexa594 fluorescence, heparin fibrillization; Potency, µM (series often up to 57.7 µM); 0.93% of 280,000 active; also: nearly all actives have a fitted effect of over 55% in size
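Human K18 P301L tau (15 uM unlabeled plus 0.24 uM Alexa 594-labeled, final) in 100 mM sodium acetate pH 7 was mixed with compound and 20 uM heparin and incubated 6 hr at 37 C.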
FBPA coupling cs: inhibits coupling enzyme system, counter-screen for aldolase hits | coupling enzyme system counterscreen, AmpLite Red fluorescence | activity change, negative = inhibition, % at 58.2 µM, hits read low | 0.67% of 290,000 active | AID 2472; in the data active = activity change below about -30%
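Fluorescence at 525 nm excitation and 598 nm emission measured inhibition of the coupled detection system without aldolase. Compounds (at 57.5 uM final) were preincubated 10 min at room temperature with coupling enzyme reagent before a 20 min substrate/AmpLite Red step.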
Sfp PPTase inh: blocks B. subtilis Sfp PPTase activity; Q9F4F7; 3.5% of 310,000 active; Biochemical Sfp PPTase activity, qHTS; Potency, µM, usual class: inhibitors;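 also: the enzyme is Sfp with the accession as filed and its product quenches rhodamine fluorescence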
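Sfp 15 nM + cpd, 15 min RT; start w/ rhodamine-CoA 5 uM, BHQ-2-YbbR 12.5 uM (final); 50 mM Hepes pH 7.6, 10 mM MgCl2, 0.01% NP-40, 0.01% BSA; read 525/598 nm at 0 and 30 min.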
Tau fibril ThT: tau fibrillization inhibition (ThT binding); AID 1460; P10636; Potency, µM (doses to about 57.4 µM), hits mostly inhibitors; recombinant tau K18 P301L (four-repeat tau fragment), heparin-induced fibrillization, ThT fluorescence; 2.1% of 270,000 active; also: nearly all actives have a fitted effect of over 55% in size
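Aggregation was driven by heparin (20 uM final) acting on recombinant tau […] bearing P301L in 100 mM sodium acetate pH 7; fibrils were detected with Thioflavin T.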
A number is an active result; – = inactive; ? = inconclusive; · = no result shown; [ ] = remark or other dose. This is a sample that favours compounds with a hit; in the whole collection about 5.2% have one here. Unless noted, calls follow the shape of the dose curve; as a rule, active = well fitted curve in the direction sought with a large enough effect; inconclusive = small, poorly fitted or top-dose-only effect, or another doubt; inactive = no such curve, though single readings can be large; an effect the other way counts as inactive or inconclusive.

SMILES	Tau FP inhib	Tau fluor counter	FBPA coupling cs	Sfp PPTase inh	Tau fibril ThT
Cc1cccc(/C=N/n2c(COc3ccccc3)n[nH]c2=S)c1	·	·	–	56.2µM	·
CO/N=C(/C(=O)N[C@@H]1C(=O)N2C(C(=O)O)=C(COC(N)=O)CS[C@H]12)c1ccco1	·	·	·	–	·
COc1ccc(NS(=O)(=O)c2ccc3[nH]c4c(c3c2)CCCCC4)cc1	–	3.55µM[quencher]	·	·	?
CCc1ccccc1NC(=O)N1CC(CC)Oc2ccc(Cl)cc21 (centres undefined)	–	–	·	·	–
COC(=O)Nc1ccc([N+](=O)[O-])cc1OC	–	–	–	–	–
O=C(CC1N=C2c3ccccc3N=C(SCC(=O)Nc3cccc(C(F)(F)F)c3)N2C1=O)NCc1cccs1 (centres undefined)	–	–	·	·	–
Cc1ccc(-c2nnc(SCC(=O)NCc3ccccc3)o2)cc1	–	–	·	·	–
C/C=C\C1=C(CO)C(=O)[C@@H]2OC2C1=O (some centres undefined)	?	?	–	3.2µM	3.5µM
O=S(=O)(Nc1ncccn1)c1ccc(NC(=S)Nc2ccc(Cl)cc2)cc1	–	–	–	40µM	–
N=c1n(Cc2ccccc2)c2ccccc2n1CC(O)COc1ccc(Cl)cc1Cl (centres undefined)	–	–	–	18µM	–
Cc1c(C(=O)Nc2cccc(Cl)c2)sc2nc3n(c(=O)c12)N=C(c1cccc(Br)c1)CS3	?	–	·	·	–
S=c1[nH]nc(NCCCN2CCOCC2)s1	?	–	–	35µM	?
CC(=O)N1CCN(C(=S)c2ccc(-c3ccc(Cl)cc3)o2)CC1	–	–	–	32µM	–
O=C(Nc1ccccc1)c1nnsc1S(=O)c1ccc(Cl)cc1 (centres undefined)	–	–	–	7.94µM	–
Cc1ccccc1NC(=S)Nc1cccc2cnccc12	–	–	-52	3.2µM	?
Cc1ccc(-c2onc3ccc(C=O)cc23)cc1	?	?	–	–	25µM
COCCCNc1ncnc2c1sc1nc(-c3ccco3)c3c(c12)CC(C)(C)OC3	–	?	–	?	·
Clc1ccccc1CSc1nnc(-c2ccccn2)n1Cc1ccco1	–	–	–	56µM	–
COCC(=O)N(Cc1cc2ccc(C)cc2[nH]c1=O)c1ccccc1C	·	·	–	–	·
COc1ccc(OCCn2cc(/C=N/NC(=O)c3ccncc3)c3ccccc32)cc1	–	13µM[quencher]	–	–	?
Oc1nc(Nc2ccccc2)sc1/C=C1\C=Nc2ccccc21	–	8.91µM[quencher]	–	–	3.55µM
COC(=O)[C@@]1(Cc2ccc(OC)cc2)[C@H]2c3cc(C(=O)N(C)C)n(CCN4CNCC4=O)c3C[C@H]2CN1C(=O)c1ccccc1	–	–	–	–	–
O=C(N/N=C/c1c[nH]c2ccc(Br)cc12)c1ccn(Cc2ccc(Cl)cc2)n1	–	11µM[quencher]	–	–	?
S=C(Nc1ccc(Br)cc1Cl)Nn1cnnc1	–	–	–	22.4µM	–
O=C1Nc2cc(Cl)cnc2N2CCCC12 (centres undefined)	?	?	–	50µM	14µM
SMILES	Tau FP inhib	Tau fluor counter	FBPA coupling cs	Sfp PPTase inh	Tau fibril ThT
N#Cc1ccc(-c2cccnc2)nc1SCC(=O)c1ccccc1	–	?	–	–	4.5µM
COc1cc(C=Nc2cccc(C)c2)c(O)c([N+](=O)[O-])c1	–	–	–	–	7.9µM
COc1ccc(N/C=C/c2nc(SC)nnc2C)cc1	–	–	–	–	3.2µM
NC(=O)N/N=C/c1cn(-c2ccccc2)nc1-c1cccs1	–	–	–	–	–
CCc1ccc2c(c1)c1nc(C)sc1n2CC	?	–	–	28µM	25µM
O=[N+]([O-])c1cccc(CN2C(COCc3ccccc3)CCC=CS2(=O)=O)c1 (centres undefined)	·	·	–	–	·
Cc1cc(C)cc(NC(=O)C(CC(C)C)NC(=O)C2CCCCC2)c1 (centres undefined)	–	–	·	·	–
Cc1ccc(CNC(=O)c2ccc3nc(SCc4ccc(F)cc4)[nH]c3c2)cc1	22µM	?	·	·	–
CCSc1n[nH]c2nc3c(c(=O)n12)C1(CCCCC1)Cc1ccccc1-3	–	–	–	–	–
CCc1ccc(C2=C(C)C(N3CCC(C(=O)NCc4ccc(C)o4)CC3)=NS2(=O)=O)cc1	–	–	·	·	–
COc1ccc2cc(C(c3nnnn3C3CCCC3)N3CCc4ccccc4C3)c(=O)[nH]c2c1 (centres undefined)	?	–	-33	22µM	28µM
CN(C)S(=O)(=O)c1ccc(-c2csc(N/N=C/c3ccc(O)cc3)n2)cc1	–	10µM[quencher]	–	50.1µM	14.1µM
COc1ccc(C)cc1NC(=O)CSc1nnc(-c2ccco2)n1N	–	–	–	–	–
COc1cc(C(CCN2CCCC2)c2c(OC)cc(OC)c3c2OC(=O)CC3c2ccc(N(C)C)cc2)cc(OC)c1OC (centres undefined)	·	·	–	–	·
CC(=O)N/N=C/c1ccc([N+](=O)[O-])o1	·	·	·	–	·
O=C(CSc1nnc(SCc2ccccc2Cl)s1)N/N=C/c1c[nH]c2ccccc12	?	14µM[quencher]	–	–	–
CCc1ccc(C(=O)c2cn(Cc3ccccc3)c3cc(OC)c(OC)cc3c2=O)cc1	–	–	·	·	?
COc1ccc(NC(=O)c2ccco2)cc1NC(=O)c1ccco1	–	–	–	–	–
CC1(OC(=O)CCc2ccccc2)C(=O)C=C2C=C3CCCN3C=C2C1=O (centres undefined)	?	–[11.6 µM]	–	?	3.5µM
CCCOc1cc(N)ccc1C(=O)OCCN(CC)CC	·	·	–	–	·
O=C(Nc1ccc(Cl)c(Cl)c1)c1ccc(Cl)c(Cl)c1	?	–	–	–	–
CCOC(=O)NC1(NC2CCCCC2)Oc2ccccc2O1	–	–	–	56µM	?
CC(=O)N(O)[C@@H]1c2cc(C#N)ccc2OC(C)(C)[C@H]1O	–	–	–	–	–
COc1ccccc1OCc1cc(C(=O)N2CCN(C)C(c3ccccc3)C2)no1 (centres undefined)	·	·	·	–	·
N#C/C(=C\c1ccc2c(c1)OCO2)C(N)=S	–	–	–	?	–
SMILES	Tau FP inhib	Tau fluor counter	FBPA coupling cs	Sfp PPTase inh	Tau fibril ThT
CCOC(=O)c1sc(SCC(=O)Nc2ccc(N(C)C)cc2)nc1N	–	?	–	–	14.1µM
CCn1c(SCC(=O)N/N=C/c2c[nH]c3ccccc23)nnc1-c1ccc(C(C)(C)C)cc1	–	18µM[quencher]	–	–	?
Cc1nc2c3cc(F)ccc3n(Cc3ccc(F)cc3)c2s1	–	–	–	?	–
CC(C)(C)OC(=O)NCCCC1=CC2=CC(=O)C(C)(OC(=O)c3cnc4ccccc4n3)C(=O)C2=CO1 (centres undefined)	–	–	–	–	–
CSc1sc2ccccc2[n+]1CCCS(=O)(=O)[O-]	–	–	–	18µM	?
NC(=O)c1ccccc1N/C=C/C(=O)c1ccco1	–	–	–	–	?
